Calls of active or inactive are those of the source. Rule for the calls: active = hit-call score of the fitted dose curve at least 0.9, where 1 is the maximum; inactive = score below 0.9.
read-out: Tumor necrosis factor receptor 1 (TNFRSF1A), TNFRSF1A (gene 7132); assay: LTEA_HepaRG_TNFRSF1A: Life Technologies and Expression Analysis (LTEA) Assay for Tumor necrosis factor receptor 1 (TNFRSF1A) using HepaRG (AID 2283535); settings: mRNA level, 48 h; actives raise or lower the signal
Method: LTEA_HepaRG is a cell based, multiplexed-readout assay that uses HepaRG, a human liver cell line, with measurements taken at 48 hours after chemical dosing on a 96-well plate.LTEA_HepaRG_TNFRSF1A is one of 102 assay component(s) measured in the LTEA HepaRG cell culture assay. It is a marker of Cell proliferation, survival, death.Data from the assay component LTEA_HepaRG_TNFRSF1A was analyzed into 1 endpoint. This assay endpoint, LTEA_HepaRG_TNFRSF1A, was analyzed with bidirectional fitting relative to DMSO as the negative control and baseline of activity. Using a type of inducible reporter, measures of mRNA induction for gain or loss-of-signal activity can be used to understand regulation of transcription factor activity. To generalize the intended target to other relatable targets, this assay endpoint is annotated to the cytokine receptor intended target family, where the subfamily is TNF receptor.
A total of 1060 chemcials from the ToxCast library were tested in eight-point concentration-response experiments. Cell culture and cytotoxicity assays were conducted at Thermo Fisher Scientific's Custom Services facility (Madison, WI). A single lot of human HepaRG cells (Thermo Fisher Scientific, Frederick, MD) was used for the cell culture experiments. 96-well format collagen type I coated plates of human HepaRG cells were prepared using established methods. Briefly, cryopreserved HepaRG cells were thawed, plated at a density of approximately 100,000 cells/well in HepaRG Thaw, Plate, and General Purpose media (HPRG770, Thermo Fisher Scientific), and incubated for 48 hours. 0.5% DMSO was selected as vehicle control to balance the requisite need of DMSO in HepaRG cultures to maintain differentiation (for example, baseline metabolism, proportions of hepatocytes vs. cholangiocytes), while enabling further hepatic receptor pathway activation (for example, PXR and CAR) in response to chemical exposure. 48 hours after plating, the culture medium was replaced with HepaRG Serum-Free Incudtion Media. Cells were exposed to each test chemical in duplicate and maintained in CO2 incubators for another 48 hours. Chemical plates were thawed to room temperature and 200x concentrations of treatment groups were prepared. 8-point conentration-reponse curves were made with the highest exposure at 100 uM, followed by half-log dilutions, all in 0.5% DMSO. Each test plate contained variouse controls, induction positive controls (1mM phenobarbital), cytotoxicity positive controls ([…] aflatoxin B1), vehicle controls (0.5% DMSO), and total lysis controls (0.5% DMSO). Cell morphology images were taken using an Essen IncuCyte FLR automated microscope, with six 96-well plates imaged in about 24 minutes. Images were captured and exported and JPEG files. Spent culture media was transfered to black-well plates for the LDH assay, and remaining media was sorted at -80 C for later use. Cells were treated with RLT buffer and frozen until shipped for gene expression analysis. Total RNA was isolated from the cell suspension in 75 uL of Buffer RLT (Qiagen, Germantown, MD 20874) by Quintiles/Expression Analysis (Durham, NC) using a custom isolation procedure. Total RNA from each plate well was transferred to a preamplification plate. Fluidigm's 96.96 Dynamic ArrayTM (Fluidigm, Amsterdam, the Netherlands) technology was used for gene expression analyses by quantitative reverse transcription polymerase chain reaction (qRT-PCR, performed by Quintiles/Expression Analysis, Durham, NC)89. Standard TaqManTM Assays (Applied Biosystems/ThermoFisher Scientific, Foster City, CA) were used to assess the expression of 93 genes selected based on their selectivity and sensitivity to important hepatic receptors known to be modulated by environmental chemicals; importance in human hepatocyte functionality; and hepatotoxicity. […]

| Structure (SMILES) | outcome | AC50 |
| --- | --- | --- |
| O=C(O)C(F)(F)C(F)(F)C(F)(F)C(F)(F)C(F)(F)C(F)(F)C(F)(F)C(F)(F)C(F)(F)C(F)(F)F | inactive |  |
| CCN1CCC2(CC1)COc1cc3c(cc12)N(C(=O)c1ccc(-c2ccc(-c4nnc(C)o4)cc2C)cc1)CC3 |  | 21.6 µM (active) |
| Cc1ccccc1N | inactive |  |
| CC(C)(c1ccccc1)c1ccc(O)c(C(C)(C)c2ccccc2)c1 | inactive |  |
| O=C(O)C(F)(F)C(F)(F)C(F)(F)C(F)(F)C(F)(F)C(F)(F)F | inactive |  |
| C[C@]12CCC(=O)C[C@@H]1CC[C@@H]1[C@@H]2CC[C@]2(C)[C@@H](O)CC[C@@H]12 | inactive |  |
| O=[N+]([O-])c1ccc(O)c([N+](=O)[O-])c1 |  | 4.42 µM (active) |
| CC(=O)[O][Hg][c]1ccccc1 |  | 27.6 µM (active) |
| Oc1cccc2cccnc12 | inactive |  |
| CCC(=O)C(CC(C)N(C)C)(c1ccccc1)c1ccccc1 (stereo unspecified) | inactive |  |
| ClCC(Cl)CCl | inactive |  |
| C=CC(=O)OCCCCCC(C)C | inactive |  |
| CN(C)N=O | inactive |  |
| O=C(O)C(Cl)(Cl)Cl | inactive |  |
| ClC1(Cl)C2(Cl)C3(Cl)C4(Cl)C(Cl)(Cl)C5(Cl)C3(Cl)C1(Cl)C5(Cl)C24Cl (stereo unspecified) | inactive |  |
| CCC(C)(C)c1ccc(O)c(C(C)(C)CC)c1 | inactive |  |

| Structure (SMILES) | outcome | AC50 |
| --- | --- | --- |
| O=C(Nc1ccc2[nH]ccc2c1)c1cc2cc(F)ccc2n1Cc1cccc(F)c1 | inactive |  |
| CC(C)(OO)c1ccccc1 | inactive |  |
| CCOP(=S)(OCC)SCSP(=S)(OCC)OCC |  | 0.214 µM (active) |
| CC12CC1(C)C(=O)N(c1cc(Cl)cc(Cl)c1)C2=O (stereo unspecified) | inactive |  |
| O=c1[nH]c(=O)[nH]c(=O)[nH]1 | inactive |  |
| C=C(C)C(=O)[O][Sn]([CH2]CCC)([CH2]CCC)[CH2]CCC | inactive |  |
| COc1cc(-c2ccc(N)c(OC)c2)ccc1N | inactive |  |
| O=C1C2(Cl)C3(Cl)C4(Cl)C(Cl)(Cl)C5(Cl)C3(Cl)C1(Cl)C5(Cl)C24Cl (stereo unspecified) | inactive |  |
| CC(C)(C)CC(C)(C)c1ccc(O)cc1 | inactive |  |
| CCOP(=S)(OCC)Oc1nc(Cl)c(Cl)cc1Cl | inactive |  |
| CCCCCCCCc1ccc(O)cc1 | inactive |  |
| C[C@@H]1C[C@@H]([C@H](O)CC2CC(=O)NC(=O)C2)C(=O)[C@@H](C)C1 |  | 80.6 µM (active) |
| Cn1sc(Cl)cc1=O | inactive |  |
| NC(=O)O | inactive |  |
| CC(C)(C)c1cc(O)ccc1O | inactive |  |
